Bm FixLJ act – activators of Burkholderia fixLJ two-component system; B. multivorans fixK-promoter GFP reporter, 18 h; stronger effect = higher value; z-score (no concentration beside the values); 29,000 tested, 0.3% active; AID 1918990;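 active = replicate mean overnight rise in green fluorescent reporter signal, 3 or more SD over negative controls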
The depositor's hits bear a star. The entries come from a sample that favours hits as a whole.

SMILES	Bm FixLJ act
CCOc1cc(C2C(C(=O)OC)=C(C)NC3=C2C(=O)c2ccccc23)c(Br)cc1OC (centres undefined)	-0.22
Cc1nc2ccc(C(=O)N3CCCC4(CCc5cn[nH]c54)C3)cc2[nH]1 (centres undefined)	-0.79
Cc1cc2c(c3oc(=O)c4ccccc4c13)CN(Cc1ccc(F)cc1)CO2	5.3*
COc1ccccc1NC(=O)c1sc(-c2ccc(Cl)cc2)cc1N	4.2*
Cc1ccc(S(=O)(=O)c2nc(-c3ccccc3Cl)oc2N2CCCCCC2)cc1	1.1
CCc1ccc(-c2nn(-c3ccc(OC)cc3)c3c2cnc2ccc(OC)cc23)cc1	1.1
Nc1c(C(=O)Nc2ccc(F)c(F)c2)sc2nc(-c3ccncc3)ccc12	-0.61
O=C1C(O)=C(O)C(=O)C(O)=C1O	7.4*
CN(C)C(=O)NCC(=O)N1CCC(CNC(=O)CCN2CCCCC2=O)CC1	0.94
CCOCCC(=O)N1CCC[C@@]2(C(=O)NCc3cccnc3N)CCN(C)C[C@@H]12	-0.81
CN(C)c1ncc(C=CC(=O)NCC2(c3ccc(F)cc3)CCCC2)cn1	0.3
Cc1ccccc1Cn1c2ccccc2c2cnn(CC(=O)NCc3cccc(Cl)c3)c(=O)c21	-1.5
Cc1ccc2cc(CN3CCCC(O)(CO)C3)c(-c3cccs3)nc2c1 (centres undefined)	1.2
Cc1ccc2c(c1)OC(C)(C)CC2NC(=O)c1cc(C)n2nc(C)cc2n1 (centres undefined)	-0.38
CN(CCNC(=O)C=Cc1nc2ccccc2s1)S(C)(=O)=O	0.5
O=C(Cn1ncc2c3ccccc3n(Cc3cccc(Cl)c3)c2c1=O)N1CCCCC1	2
CC(=O)c1[nH]c(C)c(C(=O)NCC2CN(S(C)(=O)=O)CCO2)c1C (centres undefined)	-0.2
COc1ccc(C2=NC(c3ccccc3)=Nc3ccc(C)cc3N2)cc1	-0.44
O=C(c1ccc2c3c([nH]c2c1)CCCC3)N1CC(O)C(Cc2cnccn2)C1 (centres undefined)	0.65
COc1ccc(NC(=O)c2cc(-c3ccc4c(c3)OCO4)on2)c(OC)c1	-0.07
CCCN(CCC)CCCNC(=O)Cn1ncc2c3ccccc3n(Cc3ccc(F)cc3)c2c1=O	-1.7
Cc1ccc2nc(-c3c[nH]c4ccccc34)c(Nc3ccccc3C)n2c1	-0.83
COc1ccc(-c2cc(C(=O)Nc3ccc4c(c3)OCO4)no2)cc1	-2.9
Cc1ccnn1CCC(=O)NCCOc1cccc2cccnc12	2.4
Nc1c(C(=O)Nc2ccc(Cl)cc2F)sc2nc(-c3cccs3)ccc12	8.7*
SMILES	Bm FixLJ act
Cn1nc(CNC(=O)C2CC3(CCNCC3)CN2)c2c(Cl)cccc21 (centres undefined)	-0.47
Cc1ccc(NC(=O)Cc2coc3ccc(C(C)C)cc23)cc1Cl	-1.6
CN(CCCCN1CCOCC1)C(=O)C=Cc1cnc(N)nc1	-1.8
COc1ccc2nc(NS(=O)(=O)c3ccc(C)cc3)c(Nc3cc(Cl)ccc3OC)nc2c1	-4.1
COCC(=O)Nc1ccc(NC(=O)c2cc(CC(C)C)[nH]n2)cc1C	-2
Cc1ccc(Nc2c(-c3c[nH]c4ccccc34)nc3ccccn23)cc1	4.6*
Cc1nn(C)c2nc(-c3ccccn3)nc(N(C)CC(C)N3CCOCC3)c12 (centres undefined)	-0.39
COc1cc(C(c2c(C)[nH][nH]c2=O)c2c(C)[nH][nH]c2=O)ccc1OC(=O)c1ccccc1OC	0.53
N#C/C(=C\c1ccc(Cl)cc1)c1nc2ccccc2[nH]1	0.71
O=C(Cn1ncc2c3ccccc3n(Cc3ccc(Cl)cc3)c2c1=O)NCCC1=CCCCC1	6.4*
COc1ccc(C2=C(N3CCN(c4cc(Cl)ccc4C)CC3)c3ccccc3C2=O)cc1	-0.7
CC(CCc1ccccc1)NC(=O)Cn1ncc2c3ccccc3n(Cc3ccccc3F)c2c1=O (centres undefined)	-1.8
CCc1ccc2occ(CC(=O)Nc3ccc(C)c(C)c3)c2c1	3.4*
N#C/C(=C\c1ccc(-c2ccc(F)cc2F)o1)c1nc2ccccc2[nH]1	14*
COCCC1CN(c2nc(C(C)(C)C)nc3c2cnn3C)CCO1 (centres undefined)	-1.5
CN(CCc1noc(C2CC2)n1)C(=O)c1ccc2cccc(F)c2n1	-0.32
CNC(=O)C1CCC(CNC(=O)c2ccc(F)cc2C)CC1 (centres undefined)	-1.2
Cc1csc2nc(COc3cccc(NC(=O)c4ccccc4F)c3)cc(=O)n12	3*
CCOc1ccc2ncc3c(-c4cccc(OC)c4)nn(-c4ccccc4)c3c2c1	3.3*
COc1ccc(O)c(C2=Nc3ccccc3N=C(c3ccccc3)C2)c1	3.7*
COc1ccccc1NC(=O)c1cc2c(C)nn(-c3ccccc3)c2s1	0.48
Cc1ncnc(N2CCC(c3nnc(CN4CCCCC4)n3C)CC2)c1C	1.3
CC(C)N(Cc1ccccc1)C(=O)Cn1ncc2c3ccccc3n(Cc3ccccc3)c2c1=O	0.03
O=C(c1ccc(-c2noc(C3CC3)n2)cc1)N1CCCC(c2ncc[nH]2)C1 (centres undefined)	-2.4
CSc1cccc(Nc2cc(C(=O)NCCc3ccc(Cl)cc3)c3ccccc3n2)c1	2
SMILES	Bm FixLJ act
CCOc1cc(C2C(C(=O)OC)=C(C)NC3=C2C(=O)c2ccccc23)cc(Br)c1OCC (centres undefined)	0.6
C=CCC(CC=C)(CNC(=O)C(=O)Nc1cccc(C(F)(F)F)c1)c1ccccc1	3.7*
Cc1ccc(Nc2c(-c3ccc(Br)o3)nc3ccccn23)cc1	-1
CCOc1cc(Br)c(C2C(C(=O)OC)=C(C)NC3=C2C(=O)c2ccccc23)cc1OCC (centres undefined)	-0.42
CC(CCc1ccccc1)NC(=O)Cn1ncc2c3ccccc3n(Cc3ccccc3)c2c1=O (centres undefined)	-2.7
COc1ccccc1NC(=O)c1sc2nc3c(cc2c1N)CCCCCC3	-2.2
CN(c1ccc(C(=O)NCc2noc(-c3cccs3)n2)cc1)S(C)(=O)=O	-0.06
COc1ccc(CNC(=O)Cn2ncc3c4ccccc4n(Cc4cccc(Cl)c4)c3c2=O)cc1	24*
Cc1cccc(CN(C(=O)c2cn[nH]c2-n2cnnn2)C2CCCCC2)c1	1.6
O=C(Cn1ncc2c3ccccc3n(Cc3ccccc3)c2c1=O)NCc1ccccc1	-2.9
CC(CCc1nc(-c2ccc(F)c(F)c2)n[nH]1)N1CCOCC1 (centres undefined)	0.69
CC(C)Sc1ccccc1NC(=O)NCc1noc(C2CCCO2)n1 (centres undefined)	-1.5
Cc1cc(C)c(Cn2c3ccccc3c3cnn(CC(=O)NCCC4=CCCCC4)c(=O)c32)c(C)c1	-1.9
CCNC(=O)C1CCN(C(=O)Nc2cccc(N3CCOC3=O)c2)C1 (centres undefined)	-0.87
CCN(CCc1nc2ccc(OC)cc2[nH]1)C(=O)C1CCC(=O)N(C2CC2)C1 (centres undefined)	-0.9
O=c1[nH]nc(CCn2cccn2)n1Cc1ccc(Cl)cc1Cl	-3.5
CCC(=O)N1CCc2cc(Br)cc(S(=O)(=O)CCC(=O)Nc3cccc(C)c3C)c21	3.4*
Cn1ncc2c(NCc3cccc(Cl)c3)nc(-c3ccncc3)nc21	0.34
Cc1ccc(C(=O)N2Cc3cnc(C(C)(C)C)nc3C2)n1C(F)F	-2.2
Brc1ccc(-n2nc(-c3ccccc3)c3cnc4cc5c(cc4c32)OCO5)cc1	1
O=C1CCCN1CCCC(=O)N1CCC2(CC1)OCCc1c2[nH]c2ccccc12	0.12

Compound activity as filed in PubChem BioAssay.
